Laboratory results as given in PubChem BioAssay AID624125 (The Scripps Research Institute Molecular Screening Center, 2012).
Screen size: about 360,000 compounds; about 2,600 (0.72%) were called active.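 Rule for the calls: active = inhibition above its plate's cutoff, the mean inhibition of sample wells plus 3 SD (cut at about 27% in these data); inactive = the rest.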 Shown is part of a subset that was picked to be rich in actives.

Molecular target: Muscarinic acetylcholine receptor M4 (Homo sapiens) (UniProt P08173)
Sequence (P08173 whole entry, looked up): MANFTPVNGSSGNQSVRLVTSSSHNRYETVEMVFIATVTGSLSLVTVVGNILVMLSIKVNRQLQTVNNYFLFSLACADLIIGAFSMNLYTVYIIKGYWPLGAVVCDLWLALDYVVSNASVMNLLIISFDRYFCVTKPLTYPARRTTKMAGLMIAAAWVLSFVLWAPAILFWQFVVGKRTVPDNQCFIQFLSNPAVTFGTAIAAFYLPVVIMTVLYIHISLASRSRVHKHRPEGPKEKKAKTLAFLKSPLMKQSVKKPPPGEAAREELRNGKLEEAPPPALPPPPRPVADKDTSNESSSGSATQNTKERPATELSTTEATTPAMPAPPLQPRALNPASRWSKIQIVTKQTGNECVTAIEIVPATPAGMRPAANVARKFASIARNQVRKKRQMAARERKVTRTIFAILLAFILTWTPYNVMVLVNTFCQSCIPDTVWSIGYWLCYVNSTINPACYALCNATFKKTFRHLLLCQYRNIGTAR
Assay: human M4 muscarinic receptor antagonists, primary screen, CHO cells, Fluo-8 calcium fluorescence (AID 624125);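 note: 0% = acetylcholine EC80 with DMSO and 100% = DMSO without agonist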
Conditions: CHO-hM4 cells, ACh EC80, Fluo-8 calcium fluorescence; at 3 µM; hits give high values

SMILES	inhibition
COc1cccc(CNCCc2c[nH]c3ccccc23)c1OCc1ccccc1F	27.2% (active)
Cn1c(=O)c2c(SCC(=O)NCC3CCCO3)nc(CC(C)(C)C)nc2n(C)c1=O (configuration not stated)	2.72% (inactive)
CCOC(=O)C1=CC[C@@H](c2ccccc2)N(S(=O)(=O)c2ccc(C)cc2)[C@H]1c1ccc(CC)cc1	-16.5% (inactive)
CCc1ccc(S(=O)(=O)NCC(O)COc2ccc(OC)cc2)cc1 (configuration not stated)	-13% (inactive)
COc1nnc(-c2ccc(C)c(S(=O)(=O)N(C)C)c2)c2ccccc12	2.31% (inactive)
CC(C)Cc1cc(C(=O)Nc2cc(Br)ccc2O)no1	-14.2% (inactive)
Cc1ccc(C)c(N2CCN(C(=O)CCc3nc(-c4cccc(C(F)(F)F)c4)no3)CC2)c1	-9.53% (inactive)
CCCCCCCCCCOC(=O)Cn1c(COc2cccc(OC)c2)[n+](C)c2ccccc21	36% (active)
CCOC(=O)c1cc(-c2ccccc2C)n(Cc2cc(C)no2)n1	4.03% (inactive)
Cc1ccc(C(=O)N(CN2CCCC2=O)c2ccc(F)cc2)cc1	6.56% (inactive)
CCCCNC(=O)N1CCN(S(C)(=O)=O)CC1	10.9% (inactive)
Cc1ccc(C(=O)N2CCCc3ccccc32)c(Cl)c1	-5.91% (inactive)
CCCCSc1nc2c(c(=O)n1CC)SC(C)C2 (configuration not stated)	-22.6% (inactive)
CC1(C)CC(N2CCN(C(c3ccccc3)c3ccccc3)CC2)=CC(=[N+]2CCCCC2)C1	56.8% (active)
COC(=O)[C@@H](NC(=O)Nc1cc(Cl)ccc1C)C(C)C	8.25% (inactive)
Cc1cccc(C)c1Nc1nnc(SCC(=O)NCCCN2CCCC2=O)s1	-0.57% (inactive)
Cc1nc2c(OCc3ccc(Cl)cc3Cl)cccn2c1N(C)CC1CC1	38% (active)
O=S1(=O)CCN(Cc2ccccc2)CC1	-1.75% (inactive)
COC(CCN(C)C)(c1ccccc1)c1ccccc1	3.06% (inactive)
CCN1CCN(CC(=O)c2cc(OC)c(OC)c(OC)c2)CC1	3.39% (inactive)
Cc1cc(C)nc(NS(=O)(=O)c2ccc(N3C(=O)C4CCCCC4C3=O)cc2)n1 (configuration not stated)	-3.19% (inactive)
COc1cc(/C=C2/SC(=S)N(Cc3ccccc3)C2=O)cc(OC)c1O	34.3% (active)
CCc1ccccc1NC(=O)NCCN1CCCCC1	4.05% (inactive)

SMILES	inhibition
CC(C)c1ccc(-c2noc(C3CCCN(S(C)(=O)=O)C3)n2)cc1 (configuration not stated)	-17.6% (inactive)
CCCCC(=O)NNC(=S)NC(=O)C(c1ccccc1)c1ccccc1	59.9% (active)
COc1ccc(C(=O)OCC(=O)NCCCc2ccccc2)cc1OC	2.28% (inactive)
CC1CCN(C(=O)c2ccc(S(=O)(=O)Cc3cc(F)ccc3F)c([N+](=O)[O-])c2)CC1	-7.53% (inactive)
COc1cccc(OCC(=O)NNC(=O)c2cnccn2)c1	12.6% (inactive)
CCN(CC)CCCC(C)n1c2nc(=O)[nH]c(=O)c-2nc2cc(Cl)ccc21 (configuration not stated)	38.6% (active)
CCN(CC)N=Nc1cccc(NC(C)=O)c1	5.94% (inactive)
CCOc1cc(NC(=O)c2ccccc2C(=O)O)c(OCC)cc1NC(=O)c1ccccc1F	-12.1% (inactive)
O=C1C=C(c2ccc(Cl)cc2)C(=O)N1Nc1ccccc1	32% (active)
CN1CCN(C(=O)N2c3ccccc3CCc3ccccc32)CC1	51% (active)
COc1cccc(CNC(=O)CCC2CCCN(Cc3ccc(OC(F)F)cc3)C2)c1 (configuration not stated)	8.05% (inactive)
O=C(NCC(c1cccs1)N1CCOCC1)c1cc(Cl)ccc1[N+](=O)[O-] (configuration not stated)	-29.6% (inactive)
COc1cccc(C(=O)NNS(=O)(=O)c2ccc(F)cc2)c1	9.85% (inactive)
CCc1ccccc1NC(=O)CN(C)C(=O)COc1ccc(C)nc1[N+](=O)[O-]	-2.74% (inactive)
O=C(CN1CCN(Cc2ccccc2)CC1)NC(c1ccccc1)c1ccccc1	44.7% (active)
COc1ccc(C(CNC(=O)c2cccc(S(=O)(=O)Nc3ccc(Br)cc3)c2)N(C)C)cc1 (configuration not stated)	1.87% (inactive)
CCOC(=O)c1ccccc1NC(=O)COC(=O)CCC(=O)N1CCOCC1	2.73% (inactive)
CN(C)Cc1ccccc1C1(O)c2ccccc2CSc2ccccc21 (configuration not stated)	22.2% (inactive)
CCN(CC(=O)NCc1cccs1)S(=O)(=O)c1ccc(NC(C)=O)cc1	16.2% (inactive)
CCS(=O)(=O)N1CCCC(C(=O)NCCCN(C)Cc2ccccc2)C1 (configuration not stated)	6.16% (inactive)
CCCCc1nc2ccc(F)cc2cc1C	-4.37% (inactive)
CC(=O)OC(COc1ccc(F)cc1)Cn1cnc2ccccc21 (configuration not stated)	11.2% (inactive)
OCC1(CCc2ccccc2)CCN(Cc2ccc3nsnc3c2)CC1	8.32% (inactive)

SMILES	inhibition
Cc1cccc(CSc2ccc(-c3cccs3)nn2)c1	-4.51% (inactive)
CC(C)c1ccc(OCC(O)CN2CCN(c3ccccn3)CC2)cc1 (configuration not stated)	-9.52% (inactive)
Cc1ccc(CNC(=O)Cn2cnc(S(=O)(=O)N3CCCCC3)c2)o1	-2.52% (inactive)
Cc1cc2c(cc1C)N(Cc1ccccc1)C1=NCCCN12	10.6% (inactive)
CN(O)C(=S)c1ccccc1	31.7% (active)
COc1ccc(C(CNCC(=O)Nc2ccccc2F)N(C)C)cc1 (configuration not stated)	-5.27% (inactive)
COc1ccc(C(=O)N2CCCCC2c2cc(C(=O)Nc3ccccc3)no2)cc1 (configuration not stated)	-6.76% (inactive)
O=C(CN1C(=O)/C(=C\c2ccc(C(F)(F)F)cc2)Sc2ccccc21)NCc1ccco1	14.8% (inactive)
CCCOc1ccccc1C(=O)NCCCC(=O)O	-1.85% (inactive)
Cc1ccc(OC(=O)c2c(C)nn(-c3ccccc3)c2C)cc1	-5.29% (inactive)
O=C(C1CCCO1)N1CCN(C(=S)Nc2cccc(Cl)c2)CC1 (configuration not stated)	0.97% (inactive)
Cc1ccc(OCc2cc(C(=O)N(C)CCn3ccnc3C)no2)cc1C	-0.14% (inactive)
O=C(O)C1CCN1C1CCCCC1 (configuration not stated)	2.3% (inactive)
CCCN1C(=O)C(NC(C)=O)c2cc(OC)ccc21 (configuration not stated)	13.9% (inactive)
COc1ccc(NC(=O)/C(Cl)=C(/Cl)S(=O)Cc2ccc(C)cc2)cn1 (configuration not stated)	50.8% (active)
CCN1/C(=C\c2ccc3ccccc3[n+]2CC)Sc2cc(C)ccc21	34% (active)
c1ccc2c(c1)OC1OC2Oc2ccccc21	-7.83% (inactive)
N/C(=N\OC(=O)CCCC(=O)O)c1ncc(C(F)(F)F)cc1Cl	3.64% (inactive)
Cc1ccc(NS(=O)(=O)c2cc3c(cc2C)NC(=O)CO3)cc1	2.56% (inactive)
Cn1c(Cc2cccc3ccccc23)nnc1SCC(=O)N1CCN(c2cccc(Cl)c2)CC1	-1.27% (inactive)
Nc1nnc(SCC(=O)Nc2ccc3nc(SCC(=O)Nc4ccccc4)sc3c2)s1	40.5% (active)
Clc1cccc(Cl)c1Cn1nnc(-c2cccs2)n1	-3.16% (inactive)
COc1cccc(CNc2nc(NCc3ccccc3OC)nc3ccsc23)c1	13.8% (inactive)

SMILES	inhibition
COc1cc(OC)c2ccc(=O)oc2c1C(CCN1CCN(c2ccccc2)CC1)c1ccc2c(c1)OCO2 (configuration not stated)	4.01% (inactive)
Cc1cccc(CSc2nnc(C)c(=O)n2N)c1	-5.35% (inactive)
Cc1ccc(NC(=O)C(C)OC(=O)C2CC3CCCC(C2)C3=O)cc1S(=O)(=O)N1CCOCC1 (configuration not stated)	-3.85% (inactive)
Cc1sc2ncnc(N3CCC(C(=O)NNC(=O)c4ccc(F)cc4)CC3)c2c1C	-17.4% (inactive)
COc1cccc(-c2noc(C3CCCN(C(=O)c4ccc(F)cc4)C3)n2)c1 (configuration not stated)	-18% (inactive)
O=C(CNS(=O)(=O)c1ccc(Br)s1)NCc1ccc2c(c1)OCO2	1.5% (inactive)
C=CCSc1nc(N)cc(=O)[nH]1	4.39% (inactive)
O=C(c1cccs1)C1C(c2ccc(Br)cc2)NC(=S)NC1(O)C(F)(F)F (configuration not stated)	77.3% (active)
O=c1[nH]c2ccccc2n1C1CCN(CCOc2ccccc2)CC1	-13.4% (inactive)
C[C@H]1[C@H]2c3nc4ccccc4n3C[C@H]1ON2C1CCCCC1	-2.5% (inactive)
CN(C)C1=NC[C@H](Cc2ccccc2)N1CCc1ccc(F)cc1	-0.99% (inactive)
COc1ccccc1S(=O)(=O)NCc1ccc(C(=O)N(C)Cc2ccc(F)cc2)cc1	0.25% (inactive)
CCCC[C@@H]1CN=C(N)N1CCc1cc(C(F)(F)F)cc(C(F)(F)F)c1	31.9% (active)
O=C(COc1ccc(F)cc1Br)NCC1COc2ccccc2O1 (configuration not stated)	3.31% (inactive)
Cn1c(CC(=O)Nc2ccc(F)cc2)nnc1SCC(=O)NC1CCCCC1	-3.82% (inactive)
Cc1ccc(S(=O)(=O)N2CCCC(C(=O)N3CCN(C)CC3)C2)cc1 (configuration not stated)	11.1% (inactive)
CN(C)CCCNC(=O)c1cc(C(=O)Cc2ccc(Cl)cc2)c[nH]1	-5.01% (inactive)
CCC(=O)Nc1cc(C(F)(F)F)ccc1N1CCCC1	3.82% (inactive)
Cc1ccc(-c2ccc(=O)n(Cc3ccc(F)cc3Cl)n2)cc1	0.63% (inactive)
O=C(N[C@@H](Cc1ccccc1)C(=O)OCc1ccccc1)c1nc[nH]c1C(=O)N[C@@H](Cc1ccccc1)C(=O)OCc1ccccc1	2.96% (inactive)
CCCCOc1ccc(C(C)(O)CCN2CCOCC2)cc1 (configuration not stated)	3.58% (inactive)
C=CC1=C(C(=O)O)N2C(=O)[C@@H](NC(=O)/C(=N\OCC(=O)O)c3csc(N)n3)[C@H]2SC1	-25.2% (inactive)
CCCS(=O)(=O)Nc1ccc(-c2cn3c(n2)SCC3)cc1	4.45% (inactive)
